Screens from PubChem.
ERK EGF block = blocks ERK signaling stimulated by EGF | HEK293-V1b, EGF-stimulated phospho-ERK AlphaScreen | Potency, µM (highest dose often 11.5 µM), for inactives: top-dose activity change, negative = inhibition, hits mostly inhibitors | 130,000 compounds, 0.41% hits | AID 1454; active = well fitted inhibition curve with a large enough effect;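 note: plate controls were stimulated vehicle wells for no effect and unstimulated vehicle basal for full effect; nearly all actives have a fitted effect of over 55% in size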
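Readout: AlphaScreen signal for phosphorylated ERK in lysed HEK293 cells stably expressing V1b. Stimulus 25 nM EGF, 5 min, following 30 min compound exposure. Data scaled to DMSO basal and full EGF activation.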
Active calls of the source: *; [ ] = remark or other dose. This excerpt belongs to a sample that is enriched for hits. Potency is the fitted concentration of half-maximal effect.

SMILES | ERK EGF block
CC(C)CN1CCC2(CC1)CCN(S(=O)(=O)c1ccccc1)CC2 | 7%
COc1ccc(S(=O)(=O)N2CCCC2)c(Cl)c1Cl | 2%
CN1CCN(c2ccc(C(CC(N)=O)NC(=O)Cc3ccc(Br)cc3)cc2[N+](=O)[O-])CC1 (stereo not given) | 4%[57.5 µM]
Cc1cccc2cc(/C=N/NC(=O)c3ccncc3)c(Cl)nc12 | -3%[57.5 µM]
COc1cc(C(=O)N2CCN(c3ccccc3OC)CC2)c([N+](=O)[O-])cc1OC | -3%
COc1cc(/C=N/Nc2ccccc2[N+](=O)[O-])ccc1OC(=O)c1ccccc1F | 0%
COc1ccc(N2CCC(CNC(=O)Nc3ccc(C)c(C)c3)C2)cc1 (stereo not given) | 3%
Cc1ccccc1C(=O)Nc1c(-c2cccs2)c(=O)c2ccccc2n1C | -1%[57.5 µM]
COC(=O)[C@@H]1[C@@H]2C[C@H]3c4[nH]c5ccccc5c4CCN3C[C@@H]2CC[C@@H]1O | 7%
Cc1ccc(Sc2ccc(CN3CCCCC3)cc2[N+](=O)[O-])cc1 | 10µM*
O=C(/C=C/c1cccc([N+](=O)[O-])c1)Nc1cc(C(=O)O)cc(C(=O)O)c1 | 3%
Cc1ccccc1Nc1oc(-c2ccccc2)nc1-c1ccccc1F | 1%
O=C1c2cccc3cccc(c23)C(=O)N1CCN1CCN(C(=S)Nc2ccc(Cl)cc2)CC1 | 8%
Cc1nc2ccc(S(=O)(=O)Nc3cccc(-c4nc5cccnc5s4)c3)cc2s1 | 25µM*
C[C@]1(OC(=O)/C=C\c2ccccc2)C[C@@H](O)[C@@]2(O)C=CO[C@@H](O[C@H]3O[C@@H](CO)[C@@H](O)[C@@H](O)[C@@H]3O)[C@H]21 | 5%[25.7 µM]
O=C1c2cccc3cccc(c23)C(=O)N1CCN1CCN(CC(O)COc2ccc3ccccc3c2)CC1 (stereo not given) | 1%
C=CCOC(=O)N[C@@H](c1ccccc1)[C@@H](C)[N+](=O)[O-] | -2%
CC(C)(C)OC(=O)NCCCCC1=CC2=CC(=O)C(C)(OC(=O)C3CCCC3)C(=O)C2=CO1 (stereo not given) | -4%
Cc1ccc(OCCOCCN2CCCCC2)c([N+](=O)[O-])c1 | -11%
CCOC(=O)c1cc(NC(=O)COc2ccc([N+](=O)[O-])cc2)cc(C(=O)OCC)c1 | -1%
COc1ccc(/C=N/NC(=O)c2cccnc2)cc1COc1ccc([N+](=O)[O-])cc1 | 22µM*
C[C@@H](C(=O)Nc1ccc2ccccc2c1)[C@@H]1C[C@@]1(C)[C@@H](NC(=O)c1ccncc1Cl)c1ccccc1 | -1%
OC1C2COC(O2)[C@H](O)C1O (stereo not given in full) | 27%
Cc1cccc2sc(NNC(=O)c3cc(-c4cccs4)nc4ccccc34)nc12 | 13µM*
CCCN1C(=O)/C(=C/c2ccncc2)SC1=S | 2%
SMILES | ERK EGF block
COc1ccc([C@@H]2[C@@H](O)[C@H](O)[C@@H](C)N2C)cc1OC | -1%
COc1ccccc1NC(=O)C(=O)N1CCCC1 | -10%
CN(C)c1ccc(N=Nc2ccccc2C(=O)OCC(=O)NCC2CCCCC2)cc1 | 13µM*
O=[N+]([O-])c1cnc(Sc2ccncn2)s1 | 14µM*
C[C@](O)(C(=O)Nc1ccc(S(=O)(=O)c2ccccc2)cc1)C(F)(F)F | 7%
CCc1ccc(NC(=O)C2(C)Cc3ccccc3C(=O)O2)cc1 (stereo not given) | 22µM*
Cc1ccc(-c2csc(=Nc3cccnc3)n2CCCn2ccnc2)cc1C | 28µM*
Cc1cc(O)c(C=O)c2c1C(=O)Oc1c(COC(=O)/C=C/C(=O)O)c(O)c(C(=O)O)c(C)c1O2 | -5%
COc1ccccc1NC1=C(N2CCCCC2)C(=O)c2ccccc2C1=O | 25µM*
CC(=O)N1CCC[C@@]2(CCN(Cc3ccc(C#N)cc3)C2)C1 | -8%
COc1cc(C(=O)NS(=O)(=O)c2ccccc2C)ccc1Cc1cn(C)c2ccc(NC(=O)OC3CCCC3)cc12 | 28µM*
OCCN1CCN(c2nc(NCc3ccco3)c3ccccc3n2)CC1 | 2%
O=S(=O)(c1ccc(Cl)c(NC(=S)Nc2ccccc2N2CCOCC2)c1)N1CCOCC1 | 3%
COc1ccc(N2CCN(c3ccc(C(N)=O)cc3[N+](=O)[O-])CC2)cc1 | 1%
Cc1nc(NCc2ccccc2)c2nc(-c3ccccc3)n(CCN3CCCCC3)c2n1 | -4%
CCc1ccc(NC(=O)CSCCN2C(=O)c3ccccc3C2=O)cc1 | -12%
C=C1C[C@]23CC[C@H]4C(CO)(CO)C[C@@H](O)C[C@@]4(C)[C@@H]2CC[C@H]1C3 | -14%
CCC(CC)Nc1ccc(C(CC(N)=O)NC(=O)Cc2ccc(Br)cc2)cc1[N+](=O)[O-] (stereo not given) | -10%[57.5 µM]
CC(=O)[C@@]1(O)CC[C@H]2[C@H]3C[C@@H](C)C4=CC(=O)C=C[C@]4(C)[C@@]3(F)[C@@H](O)C[C@]21C | -14%[25.7 µM]
N=S(=O)(O)Cc1noc2ccccc12 | 16%
CN(C)c1ccc(C(=O)OCC(=O)NC2CCCCCC2)cc1 | -3%
COCCn1c(=O)c(-c2ccc(F)cc2)nc2cnc(OCc3ccccc3)nc21 | -2%
O=C1C=CC(=O)C2=C1C1c3ccccc3C2c2ccccc21 | -13%
CC1C/C(=N/Nc2nc3ccccc3[nH]2)CC(C)(C)C1 (stereo not given) | -2%
Clc1cc(Cl)cc(C2=NCCC(c3ccccc3)O2)c1 (stereo not given) | 6%
SMILES | ERK EGF block
COc1cc2ncnc(NCc3cccs3)c2cc1OC | 2.5µM*
O=C(O)c1ccc(NS(=O)(=O)c2ccsc2C(=O)O)c(O)c1 | -6%
CC1C/C(=N/Nc2ccc([N+](=O)[O-])cc2[N+](=O)[O-])CC(C)(C)C1 (stereo not given) | 13µM*
COc1cccc([C@@H]2Oc3ccc(Br)cc3C[C@H]2OC(=O)Nc2cc(OC)c(OC)c(OC)c2)c1 | -8%
O=[N+]([O-])c1cccc(-c2ccc(C(=S)N3CCN(c4ccccc4)CC3)o2)c1 | 25µM*
COc1ccc(N2CCC(CNC(=S)Nc3c(C)cc(C)cc3C)C2)cc1 (stereo not given) | 8.9µM*
COCC(=O)N1CCC[C@@]2(CCN(C(=O)Nc3ccc(OC)cc3)C2)C1 | -14%
CN(C)c1ccc(/C=C/c2ccc3c4ccccc4ccc3[n+]2-c2ccccc2)cc1 | 25µM*
O=[N+]([O-])c1cc(Cl)ccc1N1CCOCC1 | 3%
C=C[C@@H]1CN2CC[C@@H]1C[C@@H]2[C@H](O)c1ccnc2ccc(OC)cc12 | 9%
COC(=O)[C@H]1CC2(CC=C(C)C)C(=O)[C@@](CC=C(C)C)(C(=O)C(C(=O)c3ccccc3)=C2OC)C1(C)C (tested in a mixture with another compound) | -9%
CC(N)(Cc1ccc(O)c(O)c1)C(=O)O (stereo not given) | 9%
Oc1ccccc1Nc1nc(NCc2ccco2)c2ccccc2n1 | 32µM*
C[C@]12C[C@@](C)(C=C1/C=C/c1ccc(C(F)(F)F)cc1)C(=O)C[C@H]2c1ccc(C(F)(F)F)cc1 | 4%
CN(C(=O)c1ccccc1C(=O)OCC(=O)NC(=O)NC(C)(C)C)C1CCCCC1 | -2%
O=C(/C=C\C=C/c1ccc2c(c1)OCO2)N1CCCCC1 | -4%[25.7 µM]
CCOC(=O)C1=C(C)NC(C)=C(C(=O)OC)[C@@H]1c1cccc(Cl)c1Cl | 10%[25.7 µM]
CSc1ccccc1C(=O)NCCOc1cccc(C)c1 | -3%
Cc1ccc(CNC(=O)COc2ccccc2-c2ccccc2)cc1 | 3%
Cc1cc(N2CCCCC2)ccc1[N+](=O)[O-] | 4%
Cc1ccc(NC(=O)C(c2ccccc2)N(C)C)cc1Cl (stereo not given) | -7%
Cc1cc(NC(=O)c2ccc(Cl)c([N+](=O)[O-])c2)no1 | -5%[57.5 µM]
O=c1c(-c2cccs2)nc2cnc(Oc3cccc(Cl)c3)nc2n1C1CC1 | -3%
NCC1O[C@@H](OC2C(N)CC(N)C(O)C2O[C@@H]2OC(CO)C(O)C2O)C(N)C(O)C1O (stereo not given in full) | 17%
